According to PubChem BioAssay (NCI):
Several values for one entry are separate records, joined by “and”; a condition that tells them apart may be missing. Equal entries are not always repeated. Compounds without any hit were thinned out: in the full panel of roughly 79,000, 15% have a hit. Activity calls are given as the source filed them. Cut-off read from the data, not from the text of the source: active = growth inhibition above about 70%; inactive = the rest.

Tests used:
[1] = NCI Yeast Anticancer Drug Screen. Data for the rad50 strain (AID 155);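 note: 0% = growth of vehicle-only cultures of the same strain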; conditions: S. cerevisiae rad50 strain growth inhibition; at 50.0 µM; hits give high values
Outline: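 Cells are treated with compound, grown, and their growth is then scored against vehicle-only cultures of the same repair-deficient yeast strain.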

[2] = NCI Yeast Anticancer Drug Screen. Data for the mec2-1 strain (AID 157); conditions: S. cerevisiae mec2-1 strain, at 50.0 µM, hits give high values
Outline: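 Yeast mec2-1 mutant treated with compound. Readout: growth inhibition vs vehicle controls.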

[3] = NCI Yeast Anticancer Drug Screen. Data for the sgs1 mgt1 strain (AID 161);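 note: 0% = growth of cultures given vehicle only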; conditions: S. cerevisiae sgs1 mgt1 strain, at 50.0 µM, hits give high values
Outline: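 Inhibition of yeast growth, normalised to vehicle-treated controls, is reported for a strain bearing genetic alterations in DNA damage repair.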

[4] = NCI Yeast Anticancer Drug Screen. Data for the cln2 rad14 strain (AID 165);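 note: 0% = growth equal to vehicle treated cultures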; conditions: S. cerevisiae cln2 rad14 strain, at 50.0 µM, hits give high values
Outline: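 cln2 rad14 yeast strain; compound exposure; growth inhibition read vs vehicle controls.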

[5] = NCI Yeast Anticancer Drug Screen. Data for the bub3 strain (AID 167); conditions: S. cerevisiae bub3 mutant strain, at 50.0 µM, hits give high values
Outline: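 Part of a panel of yeast mutants defective in DNA damage repair or cell cycle regulation. Each strain is grown with compound, and inhibition is calculated relative to solvent-treated cultures.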

[6] = NCI Yeast Anticancer Drug Screen. Data for the mlh1 rad18 strain (AID 175); conditions: S. cerevisiae mlh1 rad18 strain growth inhibition; at 50.0 µM; hits give high values
Outline: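 Yeast w/ defined DNA-repair lesions; compound exposure; growth vs vehicle controls → % inhibition.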

Measured: growth inhibition

N#CC1C(=O)c2ccccc2C1=O
inactive: [1] -1.4% | [2] 4.15% | [3] 1.6% | [4] -3.35% | [5] 12.8% | [6] -1.85%

CN1Cc2cc3cc4c(cc3nc2N(C)C1)OCCO4
inactive: [1] 1.5% | [2] 12.2% | [3] -1.5% | [4] 11.4% | [5] 8.9% | [6] 15.1%

c1ccc2c(c1)cc1ccc3cccc4ccc2c1c34
inactive: [1] -6.9% | [2] -14.9% | [3] 7.15% | [4] 15.5% | [5] 14.4% | [6] 9.9%

NNc1c(C(N)=O)c2c(N)ncnc2n1C1OC(CO)C(O)C1O (stereo not given)
inactive: [1] -0.6% | [2] 37.8% | [3] 4.9% | [4] 10.5% | [5] 4.55% | [6] 19.9%

O=C(OCc1nc2ccccn2c1[N+](=O)[O-])N(CCCl)CCCl
inactive: [1] -42.6% | [2] -21.5% | [3] -35.6% | [4] -10.8% | [5] 16.9% | [6] -46%

CO[As](OC)c1ccc(N=Nc2ccc(N(C)C)cc2)cc1
active: [1] 98.4% | [2] 99.2% | [3] 98.9% | [4] 98.6% | [5] 99% | [6] 99.2%

O=C(O)CC(=O)O.[Ti].[c-]1[c-][c-][cH-][c-]1.[c-]1[c-][c-][cH-][c-]1
inactive: [1] -12.4% | [2] -5.75% | [3] -6.8% | [4] -51.6% | [5] 0.2% | [6] -0.95%

COc1ccc(C[As+](c2ccccc2)(c2ccccc2)c2ccccc2)cc1
active: [1] 97.8% | [2] 98.3% | [3] 97.4% | [4] 97% | [5] 93% | [6] 97.2%

[N-]=[N+]=NC1=C(N=[N+]=[N-])c2cccc3cccc(c23)C1=O
active: [6] 81.9%
inactive: [1] 46.3% | [2] 29.1% | [3] 55.3% | [4] 55.6% | [5] 21.1%

[Ni+2].[O-]c1ccc(Cl)cc1C=NCc1ccccn1.[O-]c1ccc(Cl)cc1C=NCc1ccccn1
active: [1] 94.3% | [2] 96.7% | [3] 97.5% | [4] 86.9% | [5] 96.5% | [6] 97.5%

S=P(NNc1ccccc1)(NNc1ccccc1)c1ccc(Cl)cc1
active: [1] 75.4% | [3] 81.9% | [4] 82.3% | [6] 83.2%
inactive: [2] -33.1% | [5] 34.6%

O=NO.O=NO.[NH-]C1CCCCC1[NH-].[Pd+2] (stereo not given)
inactive: [1] -11.2% | [2] 13.1% | [3] 15.2% | [4] 21.2% | [5] 9.05% | [6] -0.3%

[O-][N+]12CCCCC1C1CC(C2)C2CCCC(c3ccccc3)N2C1 (stereo not given)
inactive: [1] 3.55% | [2] -25.1% | [3] -22.8% | [4] -34.8% | [5] -28% | [6] -59.2%

[N-]=[N+]=NC1C2CC3CC(C2)CC1C3 (stereo not given)
inactive: [1] -15.7% | [2] 8.3% | [3] -7.2% | [4] -6.6% | [5] -10.7% | [6] -24.8%

CC1(C)SC2C(NC(=O)Cc3ccccc3)C(=O)N2C1C(=O)O (stereo not given) (tested in a mixture with another compound)
inactive: [1] 2.2% | [2] 0.85% | [3] 13.5% | [4] -2.3% | [5] -12.3% | [6] -11.7%

O=C1C=CC=C[C@@H]2C(C3OCCO3)CC[C@H]12.[C-]#[O+].[C-]#[O+].[C-]#[O+].[Fe] (stereo not given in full)
inactive: [1] 4.3% | [2] 14.8% | [3] -7.3% | [4] 23.1% | [5] 7.5% | [6] 4.75%

COC(=O)N/N=C(\C)C(CN(C)C)C(c1ccccc1)c1c(O)c2ccccc2oc1=O (stereo not given)
inactive: [1] 35.4% | [2] 28.9% | [3] 47% | [4] 34.6% | [5] 49.4% | [6] 34.1%

Oc1ccccc1-c1ccccc1
inactive: [1] 16.6% and 17.9% | [2] 11.1% and 14.4% | [3] 11% and 8.2% | [4] -16.1% and 0.75% | [5] -2.55% and -8.25% | [6] 21.4% and 20.1%

CC1(C)[C@@H]2CC[C@@]1(C)CN(CCC[N+](C)(C)C)C2
inactive: [1] 15.4% | [2] -11.8% | [3] -30.6% | [4] -5.55% | [5] -19.4% | [6] -2.35%

CCCN(CCC)C(=O)[S-].CCCN(CCC)C(=O)[S-].[Ni+2]
inactive: [1] 35% | [2] -6.25% | [3] 33.4% | [4] -38.6% | [5] 2.7% | [6] -3.5%

CCCCC1CN1C(=N)OCC (stereo not given)
inactive: [1] 6.65% | [2] -0.6% | [3] 15.4% | [4] 59.1% | [5] 0.9% | [6] 29.1%

COc1cc(Cl)c(OP(=O)(OC)OC)cc1Cl
inactive: [1] -3.8% | [2] 9.4% | [3] 12.3% | [4] -1.9% | [5] -1.05% | [6] 5.75%

C/C=C1/CN2CCC34C(=C(C(=O)OC)C1CC23)Nc1ccc(O)cc14 (stereo not given)
inactive: [1] 2.9% | [2] 2.3% | [3] 27.7% | [4] -4.05% | [5] 1.65% | [6] -61%

O=C(NC(Cc1ccccc1)C(=O)N(CCCl)CCCl)c1ccccc1 (stereo not given)
inactive: [1] -5.15% | [2] -17.5% | [3] 16.7% | [4] 4.1% | [5] -13.7% | [6] 23.4%

CC1(O)CCC(O)CC1CC(=O)O (stereo not given)
inactive: [1] 11.8% | [2] 8.5% | [3] 9.45% | [4] 22.1% | [5] -0.15% | [6] 11.4%

Oc1ccc(CCNCc2cc3c(cc2Br)OCO3)cc1
inactive: [1] 18.7% | [2] 12% | [3] -11.1% | [4] 1.2% | [5] 32.9% | [6] 21.9%

CCCCCCCCCCCCCCCCCC(=O)NC(CC(=O)OCCCCCC)c1ccc(N(CCCl)CCCl)cc1 (stereo not given)
inactive: [1] -2.6% | [2] 10.8% | [3] 12.8% | [4] -6.5% | [5] -3.9% | [6] 22.6%

Nc1cc(N)nc(N)n1
inactive: [1] 18.1% | [2] -2.9% | [3] 1.35% | [4] -4.6% | [5] -18.9% | [6] 6.2%

CN1CCC2(CC1)c1ccccc1-c1ccccc12
inactive: [1] -7.7% | [2] -20.6% | [3] -2.6% | [4] -25% | [5] -12.7% | [6] -38.7%

O=[N+]([O-])c1ccc(/C=C/c2ccc(Cl)c(S(=O)(=O)F)c2)c(Cl)c1
inactive: [1] 15.6% | [2] -4.95% | [3] -1.7% | [4] 2.45% | [5] 13% | [6] -6.3%

COc1cc2c(cc1OC)C1CC(OC(=O)c3ccccc3)(c3nccc4cc(OC)c(OC)cc34)CCN1CC2 (stereo not given)
inactive: [1] 26.9% | [2] 13.9% | [3] 20.6% | [4] 4.95% | [5] -0.8% | [6] 32.5%

CCC(Br)(CC)C(N)=O
inactive: [1] -33.5% | [2] -5.4% | [3] -26.1% | [4] -89.7% | [5] -28.1% | [6] -27.9%

CCOP(=S)(N/N=C/c1ccc(C)s1)OCC
inactive: [1] -19.3% | [2] -27.2% | [3] 5.45% | [4] -12.3% | [5] 7.65% | [6] -30.8%

O=c1oc2cc(O)ccc2c(O)c1C(c1cccnc1)c1c(O)c2ccc(O)cc2oc1=O
inactive: [1] 0.75% | [2] 1.25% | [3] 11.7% | [4] -0.05% | [5] -0.5% | [6] -80.5%

CCN1CCC(O)(c2ccccc2)C(C(=O)c2ccccc2)C1 (stereo not given)
inactive: [1] 5.15% | [2] -17.1% | [3] 5.3% | [4] 20.7% | [5] -10.9% | [6] 16.4%

CNC(=O)Oc1cccc2c1C(=O)OC2=O
inactive: [1] -2.7% | [2] 4.25% | [3] -6.55% | [4] -25.1% | [5] 2.15% | [6] 7.1%

NCCN.O=N[O-].O=N[O-].O=N[O-].O=N[O-].[Co+3].[K+]
inactive: [1] -1.1% | [2] 4.05% | [3] 14.4% | [4] 12.3% | [5] 3.6% | [6] 2.1%

NC(=O)c1ccc([As](=O)(O)O)cc1[N+](=O)[O-]
inactive: [1] -2% | [2] 3.85% | [3] 5.05% | [4] -47.8% | [5] -6.9% | [6] -10.6%

CC[C@@H]1C[C@H]2CC3c4[nH]c5ccccc5c4CCN(C2)C31
inactive: [1] 45.9% | [2] 30.2% | [3] 61.3% | [4] 37% | [5] 47.2% | [6] 65.8%

N#CCCCCCl
inactive: [1] 19.4% | [2] 10.9% | [3] 16.3% | [4] 25.2% | [5] 13.6% | [6] 28.9%

O=[N+]([O-])c1cc(Cl)ccc1Cl
inactive: [1] 11.6% and 28.9% | [2] 4.4% and -26.1% | [3] 4.75% and -10.9% | [4] 3.95% and -47.9% | [5] -6.85% and -12.7% | [6] 0.35% and -8.7%

CC(=O)CC1(OC(=O)C2C(C=C(C)C)C2(C)C)C(=O)Nc2ccccc21 (stereo not given)
inactive: [1] 40.5% | [2] 16.4% | [3] 18.6% | [4] 8.85% | [5] 23.1% | [6] 39.5%

COc1ccc(CC(N)C(=O)O)cc1N(CCCl)CCCl (stereo not given)
inactive: [1] -0.2% and -0.5% | [2] -0.55% and -7.45% | [3] -11.2% and -6.65% | [4] -6.55% and -9.85% | [5] 2.25% and 7.75% | [6] -9.25% and -7.2%

N#CNc1nnnn1-c1ccccc1 (tested in a mixture with another compound)
inactive: [1] 7.7% | [2] 9.35% | [3] 0.55% | [4] 44.4% | [5] 11.8% | [6] -16.9%

ClCCCBr
inactive: [1] 29.2% | [2] -7.35% | [3] -10.8% | [4] 13.3% | [5] 24.4% | [6] 21.9%

Cc1cccc(C)c1CCl
inactive: [1] -1.45% and 23.5% | [2] -9.75% and -12.8% | [3] -8.15% and -4.3% | [4] 12.9% and -38.5% | [5] 9.65% and -1.35% | [6] 6.95% and 20.7%

CC1=CC=NC(Cl)(Cl)N1
inactive: [1] 19.4% | [2] -9.6% | [3] -15.7% | [4] 13.6% | [5] -1.35% | [6] 20.4%

O=C(O)CC1NCc2cc3ccccc3nc21 (stereo not given)
inactive: [1] 6.4% | [2] -13.2% | [3] -17.2% | [4] 10% | [5] -0.8% | [6] 16.6%

O=C(CS(=O)(=O)O)Nc1ccccc1
inactive: [1] 36.8% | [2] 11.9% | [3] 27.9% | [4] 14.7% | [5] 17.1% | [6] 22.2%

C[CH2][Sn]([CH2]C)([CH2]CC(=O)OC)[CH2]CC(=O)OC
inactive: [1] 20.4% | [2] 18.4% | [3] 1% | [4] -11% | [5] -24.2% | [6] -64.2%
